The list is not random: actives were taken first. Their share in the collection is about 3.8%.
TIM10 inh – growth inhibitors of TIM10 yeast strain; S. cerevisiae TIM10 strain growth, BacTiter-Glo luminescence, 24 h; inhibition, % at 10 µM; actives 1.4% (n = 330,000);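 active means inhibition of 40% or more at the single tested concentration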;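 further: wild-type TIM10 isogenic control strain grown at permissive 25 °C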
tim23-1 inh – inhibits growth of tim23-1 mutant yeast | S. cerevisiae tim23-1 growth, BacTiter-Glo luminescence, 24 h | inhibition, % at 20 µM | actives 1.3% (n = 330,000);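 active means growth inhibition of the mutant yeast at or above 50%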;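 further: temperature-sensitive mutant grown at 25 °C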
NALP3 yeast inh – inhibitors of NALP3 inflammasome in yeast; actives 0.39% (n = 330,000); inhibition, % at 10 µM; Yeast reconstituted NLRP3/ASC/caspase-1, beta-gal luminescence, 24 h; AID 2825;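 active means inhibition of 50% or more; inactive means inhibition below 50%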
tim10-1 inh – tim10-1 yeast growth inhibition; actives 2.2% (n = 330,000); S. cerevisiae tim10-1 ts strain growth, BacTiter-Glo, 24 h; inhibition, % at 20 µM;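 active means inhibition of at least 40%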;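 further: mutant grown at 25 °C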
Yeast superoxide – caloric restriction mimetics inhibiting age-related superoxide in yeast; S. cerevisiae aged cells, superoxide DHE fluorescence; stronger effect = lower value; superoxide response (% of plate mean), % at 10 µM; actives 0.18% (n = 330,000); AID 2690;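 active means superoxide response under a set limit, about three screen SD below normal, cut at about 65% in these data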;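 further: yeast aged for seven days with compound at 30 °C before DHE staining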
tim10 confirm – TIM10 yeast growth inhibition, confirmed. shares compounds with TIM10 inh. S. cerevisiae tim10 strain growth, BacTiter-Glo luminescence, 24 h. inhibition, % at 10 µM. actives 63% (n = 4,600). AID 463215;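 active means inhibition of yeast growth at or above a set limit in either of two replicates at 10 µM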; further: this counterscreen used the strain with wild-type TIM10
tim23-1 confirm – tim23-1 yeast growth inhibition, confirmed; shares compounds with tim23-1 inh; S. cerevisiae tim23-1 growth, BacTiter-Glo luminescence, 24 h; inhibition, % at 20 µM; actives 83% (n = 4,400); AID 463218;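 active means inhibition above about 39% in either of two replicate wells at 20 µM, limit read from the data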;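 further: temperature-sensitive tim23-1 mutant grown at 25 °C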
Each line names hits and unclear results; the compound was inactive in the other large screens (follow-up assays come after a bar, where shown).

CN1CCC(N(C)C(=O)c2ccc(Cl)c(S(=O)(=O)N3CCc4ccccc43)c2)CC1	none
Cc1ccc2nc(N(CCCN(C)C)C(=O)c3cc(-c4cccs4)nc4ccccc34)sc2c1	TIM10 inh 41, tim23-1 inh 60 | tim10 confirm 42 | tim23-1 confirm inactive
COc1ccc(-c2n[nH]c(C)c2-c2cnn(-c3ccccc3)c2)c(O)c1C	TIM10 inh 48, tim23-1 inh 51 | tim10 confirm 45 | tim23-1 confirm 59
CCCCn1c(N)c(N(CC(C)C)C(=O)C2CCN(c3ncnc4sc(C)c(C)c34)CC2)c(=O)[nH]c1=O	none
CCOc1ccc(NS(=O)(=O)c2ccc3[nH]c(=O)cc(C(=O)O)c3c2)cc1	none
O=C(Nc1nccs1)c1ccc(-c2ccccc2[N+](=O)[O-])o1	none
CC(C)NC(=S)N/N=C1\CCCc2ccccc21	none
CCn1c(CSc2nc3ccccc3s2)nc2ccccc21	TIM10 inh 51, tim23-1 inh 54 | tim10 confirm 44 | tim23-1 confirm 52
O=C(c1cc(-c2ccc(F)cc2)nc2ccccc12)N1CCN(C2CCS(=O)(=O)C2)CC1 (stereo unspecified)	none
COc1ccc(C(=O)Nc2ccccc2C(=O)Nc2cccc(C)n2)cc1	none
Cn1ccc(C(=O)Nc2cccnc2Cl)n1	none (no result: Yeast superoxide)
CCOC(=O)c1cnc2c(OC)cccc2c1N1CCN(c2ccccc2OC)CC1	TIM10 inh 42 | tim10 confirm inactive
NC(=O)c1cc(Br)cc(C2CCCCC2)c1O	TIM10 inh 53, tim23-1 inh 65 | tim10 confirm 76 | tim23-1 confirm inactive
O=C(N/N=C/c1cc(Br)cc(Cl)c1O)c1ccc2c(c1)OCO2	TIM10 inh 43, tim23-1 inh 57 | tim10 confirm 31 | tim23-1 confirm 57
O=C(N/N=C/c1ccccc1O)c1ccc2c(c1)OCO2	TIM10 inh 51, tim23-1 inh 67 | tim10 confirm 43 | tim23-1 confirm 74
O=C(O)c1cc(N/N=C/C(Cl)=C/c2ccccc2)ccc1Cl	none
Cc1[nH]nc2c1C(c1ccc(-c3ccc(Cl)cc3)o1)C(C#N)=C(N)O2 (stereo unspecified)	none
CC(OC(=O)c1ccc(C#N)cc1)C(=O)Nc1ccc(Cl)cn1 (stereo unspecified)	none (no result: Yeast superoxide)
Cc1ccc(/C=C2\SC(=S)N(CC(=O)Nc3cccnc3)C2=O)cc1	none
COc1cc(/C=C2\SC(=S)N(c3cccnc3)C2=O)ccc1O	none
CC(=O)c1ccc(N2CCN(C(C)C(=O)Nc3ccc4c(c3)OCCO4)CC2)cc1 (stereo unspecified)	none
O=C(NC(=S)Nc1ccccc1Cl)c1ccco1	none
Cc1ccc2nc(NC(=O)COC(=O)c3ccccn3)sc2c1	TIM10 inh 43, tim23-1 inh 59 | tim10 confirm inactive | tim23-1 confirm 70
CC1=CC(C)(C)NC(=S)N1C(C)c1ccccc1 (stereo unspecified)	TIM10 inh 46, tim23-1 inh 62 | tim10 confirm inactive | tim23-1 confirm inactive
O=C(Nc1nccs1)c1ccc2ccccc2c1	TIM10 inh 46, tim23-1 inh 54 | tim10 confirm 52 | tim23-1 confirm 63
Cc1cc(C)nc(N2CCC(C(=O)N3CCN(c4cc(Cl)ccc4C)CC3)CC2)n1	TIM10 inh 47 | tim10 confirm inactive
N#C/C(=C/c1cccc([N+](=O)[O-])c1)C(=O)Nc1ccccc1O	TIM10 inh 42, tim23-1 inh 73 | tim10 confirm 40 | tim23-1 confirm 57
Cn1c(SCc2ccc(Br)cc2)nnc1-c1cccs1	TIM10 inh 57, tim23-1 inh 57 | tim10 confirm 30 | tim23-1 confirm 61
COc1ccc(N2CCN(CCCNC(=O)Cn3c(=O)c4cccn4c4ccccc43)CC2)cc1	TIM10 inh 45.8 | tim10 confirm inactive
CC(C)[C@H](NC(=O)N1c2ccccc2NC(=O)[C@@H]1C(C)C)C(=O)N1CCC(C(=O)O)CC1	none
COC(=O)c1ccc(C(=O)OC)c(NC(=O)CSc2cccc[n+]2[O-])c1	TIM10 inh 41, tim23-1 inh 69 | tim10 confirm inactive | tim23-1 confirm 75
C=CCSc1nc(O)c(CC)c(=O)n1C(C)CC (stereo unspecified)	none
Cc1ccc(C(=O)NNC(=O)CCOc2cccc(C)c2)cc1	none
CCCc1sc(N/N=C/c2ccccn2)nc1-c1ccc(F)cc1	none
C=C1SC(Nc2c(C)cc(C)cc2C)=NC12CCCCC2	TIM10 inh 45, tim23-1 inh 65 | tim10 confirm 39 | tim23-1 confirm 63
Fc1ccc(/C=N/n2c(-c3cccs3)n[nH]c2=S)cc1	TIM10 inh 44.8 | tim10 confirm inactive
O=S(=O)(Nc1ccc2oc(-c3ccccc3)nc2c1)c1ccccc1	TIM10 inh 45, tim23-1 inh 74 | tim10 confirm 36 | tim23-1 confirm 66
Cc1nc(SCC(=O)NCCN2C(=O)CSC2=O)nc(C)c1C	none
O=C(Nc1ccc(-c2nc3ccccc3o2)cc1)c1ccc2c(c1)OCO2	none
O=C(Nc1ccccc1-c1ccccc1)C12CC3CC(CC(C3)C1)C2	TIM10 inh 50 | tim10 confirm 39
Cc1noc(C)c1C(=O)N1CCC(C(=O)c2ccccc2)CC1	none
COc1ccccc1[C@@]1(C)ON(c2ccccc2C(F)(F)F)C1=O	TIM10 inh 65, tim23-1 inh 63 | tim10 confirm 55 | tim23-1 confirm inactive
COc1ccc(S(=O)(=O)N/N=C(/C)c2ccco2)cc1	none
CC1CCc2cc(F)cc3c(O)c(C(=O)NCc4ccco4)c(=O)n1c23 (stereo unspecified)	TIM10 inh 49, tim23-1 inh 55 (no result: Yeast superoxide) | tim10 confirm inactive | tim23-1 confirm 51
COc1ccc(CCNc2oc(-c3ccc(C)cc3)nc2C#N)cc1OC	TIM10 inh 53, tim23-1 inh 55 | tim10 confirm 61 | tim23-1 confirm 76
O=C(Nc1ccc2oc(-c3ccccc3)nc2c1)c1cccs1	TIM10 inh 73, tim23-1 inh 53 | tim10 confirm inactive | tim23-1 confirm 76
O=C1/C(=C\c2ccc(-c3ccccc3[N+](=O)[O-])o2)C(c2ccccc2)=NN1c1ccccc1	none
O=Nc1ccc(NOC(=O)c2ccccc2Br)cc1	TIM10 inh 61, tim23-1 inh 57 | tim10 confirm 60 | tim23-1 confirm 73
Cc1cccc(CNC(=O)C2CCCN(c3nn4c(=O)cc(C)nc4s3)C2)c1 (stereo unspecified)	none
